The list is not random: actives were taken first. Their share in the collection is about 19%.
ASM inhibitor = Inhibitors of Secretory Acid Sphingomyelinase (S-ASM): qHTS. Potency, µM (doses to about 57.5 µM), without a hit: top-dose activity change, negative = inhibition, usual class: inhibitors. placental ASM, HMU-PC fluorogenic substrate, 60 min. 340,000 tested, 0.006% active. AID 504937, 2011; also: potency is read from the fitted curve at half-maximal effect
Target sequence (P17405 47-631 limits assumed): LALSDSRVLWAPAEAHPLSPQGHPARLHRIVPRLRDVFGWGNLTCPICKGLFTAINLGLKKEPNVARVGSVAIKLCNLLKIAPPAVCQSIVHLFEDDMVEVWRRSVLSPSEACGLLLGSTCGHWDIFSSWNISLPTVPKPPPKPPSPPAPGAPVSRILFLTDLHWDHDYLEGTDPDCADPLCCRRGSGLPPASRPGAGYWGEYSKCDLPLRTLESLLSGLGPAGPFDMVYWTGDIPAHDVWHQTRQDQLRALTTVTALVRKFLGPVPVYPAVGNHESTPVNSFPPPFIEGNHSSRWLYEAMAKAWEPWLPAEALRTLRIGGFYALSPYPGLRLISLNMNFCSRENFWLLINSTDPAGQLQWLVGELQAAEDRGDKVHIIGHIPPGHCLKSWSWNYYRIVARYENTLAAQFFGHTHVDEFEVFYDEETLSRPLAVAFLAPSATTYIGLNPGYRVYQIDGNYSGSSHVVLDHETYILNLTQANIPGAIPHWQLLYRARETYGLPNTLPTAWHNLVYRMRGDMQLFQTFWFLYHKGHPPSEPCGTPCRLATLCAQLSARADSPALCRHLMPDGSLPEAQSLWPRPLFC
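Steps: dispense placental human ASM, pin compound, wait 10 min at room temperature, add HMU-PC0 substrate at 9 uM final, incubate 60 min at 37 °C, add stop solution raising pH to 10, read fluorescence.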
HepG2 tox = qHTS for Inhibitors of TGF-b: Cytotox Counterscreen; HepG2 CAGA-GFP viability, ATP luminescence, 18 h; Potency, µM (doses to about 46.1 µM), for the others: top-dose activity change, negative = cytotoxicity, usual class: cytotoxic; 410,000 tested, 0.76% active; also: potency is read from the fitted curve at half-maximal effect
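CellTiter-Glo luminescence gave cytotoxicity after 18 hours at 37 degrees C. The cells were HepG2 CAGA-GFP in 1% FBS DMEM, stimulated with 500 pg/mL TGF-beta after compound addition. %Activity was normalised to no-cell wells (complete cell-killing) and DMSO (no toxicity), and curves were fitted and classified.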
IL1B secr inh = qHTS for Inhibitors of Inflammasome Signaling: IL-1-beta AlphaLISA Primary Screen. activity change, % at 57.5 µM. 360,000 tested, 4.7% active. THP-1 LPS/ATP IL-1B secretion, AlphaLISA, 16 h; hits give low values; in the data active = activity change below about -50%; inconclusive = mostly about -30% to -49%; also: % is scaled to controls: 0 for no effect and ±100 for the full control effect
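Secreted IL-1B measured by AlphaLISA bead assay after 16 h compound exposure of THP-1 cells; compounds (final up to 57.5 uM) added 1 h before LPS (250 ng/mL) and ATP (1.25 mM) stimulation; lower signal means less secretion.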
DT40 TDP1 CPT = qHTS for Inhibitors of human tyrosyl-DNA phosphodiesterase 1 (TDP1): qHTS in cells in presence of CPT; chicken DT40 Tdp1-/-;hTDP1 cells + 20 nM CPT, ATP luminescence, 48 h; Potency, µM (doses to about 46.2 µM), for the others: at the highest dose activity change, negative = growth inhibition, most hits filed as inhibitors; 420,000 tested, 12% active; AID 686979, 2013; also: potency is read from the fitted curve at half-maximal effect; % is scaled to controls: 0 for no effect and ±100 for the full control effect; nearly all actives have a fitted effect of over 55% in size
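Chicken DT40 Tdp1-/- cells complemented with human TDP1, 400 cells/well, exposed to compounds plus 20 nM camptothecin for at least 48 h at 37 C; viability read as ATP content by CellTiter-Glo luminescence.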
TDP1 cell noCPT = qHTS for Inhibitors of human tyrosyl-DNA phosphodiesterase 1 (TDP1): qHTS in cells in absence of CPT. AID 686978, 2013. 420,000 tested, 15% active. Potency, µM (highest dose often 46.2 µM), inactives show at the highest dose activity change, negative = growth inhibition, most hits filed as inhibitors. DT40 Tdp1-/- hTDP1 cells, no CPT, ATP luminescence, 48 h; also: potency is read from the fitted curve at half-maximal effect; % is scaled to controls: 0 for no effect and ±100 for the full control effect; nearly all actives have a fitted effect of over 55% in size
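No-CPT arm: Tdp1-/-;hTDP1 DT40 cells (400/well) plus compounds, incubated ≥48 hr at 37 °C. Readout CellTiter-Glo luminescence.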
TGFb inhibitor = qHTS for Inhibitors of TGF-b. HepG2 CAGA-GFP TGF-b/SMAD3 reporter, GFP fluorescence, 18 h; TGF-beta stimulated, 500 pg/mL final. 410,000 tested, 1.2% active. Potency, µM (top dose mostly 46.1 µM), for inactives: at the highest dose activity, negative = inhibition, most hits filed as inhibitors; also: potency is read from the fitted curve at half-maximal effect; % is scaled to controls: 0 for no effect and ±100 for the full control effect; nearly all actives have a fitted effect of over 65% in size
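First, reporter cells (HEPG2 CAGA-GFP) rested 2 h at 37 degrees C. Next, compounds were pinned in and TGF-beta added to 500 pg/mL final. After 18 h, GFP was imaged per cell and summed per well.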
An asterisk follows results filed as active; i = inactive; ? = inconclusive; nt = not tested or not shown; ! = a repeat was not active; [ ] = dose if it differs, or a comment. Unless noted, calls follow the shape of the dose curve; as a rule, active = well fitted curve in the direction sought with a large enough effect; inconclusive = small, poorly fitted or top-dose-only effect, or another doubt; inactive = no such curve, though single readings can be large; an effect the other way counts as inactive or inconclusive.

SMILES | ASM inhibitor | HepG2 tox | IL1B secr inh | DT40 TDP1 CPT | TDP1 cell noCPT | TGFb inhibitor
CC(C)CCOP(=O)(c1ccc(N(C)C)cc1)C(O)c1c(Cl)cccc1Cl (stereo unspecified) | -2% | -28% | -17 | ? | 16µM* | -30%
O=C(Nc1nccs1)C(Cl)(Cl)Cl | 12% | -7% | -10 | -2% | -15% | 2%
c1cnc(N2CCC3(CCNCC3)CC2)nc1 | nt | nt | nt | ? | 23µM* | nt
CCOc1ccc(N=Cc2c(O)n(-c3ccc(C)c(C)c3)c(=O)[nH]c2=O)cc1 | 17% | 5.6µM* | 18 | -8% | -35% | 0%
CC(=O)OC(C)(C)/C=C/C(=O)C(C)(O)C1C(O)CC2(C)C3CC=C4C(CC(O)C(=O)C4(C)C)C3(C)C(=O)CC12C (stereo unspecified) | 1% | 17% | -99* | 0.026µM* | 0.016µM* | ?
CN1[C@@H](CC(=O)c2ccccc2)CCC[C@H]1C[C@H](O)c1ccccc1 | -3% | 3% | -18 | 24µM*! | 21µM*! | 0%
O=C(Cc1c(Cl)cccc1Cl)N1CCN(Cc2ccccc2)CC1 | 5% | -2% | -12 | -1% | ? | 0%
CCn1cc(CN2CCCC(C(=O)c3cccc(OC)c3)C2)c(C)n1 (stereo unspecified) | -1% | -14% | 35 | -21% | -27% | -5%
Cn1c(=O)oc2cc(S(=O)(=O)N3CCC(C(=O)N4CCN(c5ccccc5)CC4)CC3)ccc21 | 1% | -2% | -7 | ? | 21µM* | 4%
CSc1ncc(Br)c(N2CC2)n1 | -1% | 3% | 22 | 6% | -4% | -3%
CC1C(=O)OC2C(O)C34C5OC(=O)[C@@]3(OC3OC(=O)[C@H](O)[C@]34C(C(C)(C)C)C5O)[C@]12O (stereo partly specified) | nt | nt | nt | 16% | 5% | nt
CCCOP(=O)(c1ccc(N(C)C)cc1)C(O)c1ccc(Cl)cc1Cl (stereo unspecified) | -2% | -14% | -79* | 26µM* | 26µM* | -23%
CC1C(=O)OC2CCN3CC4OC4(COC(=O)C(C)(O)C1(C)O)C23 (stereo unspecified) | 2% | -4% | 17 | 2% | 3% | -2%
CCCSc1nc2ccccc2c(=O)n1-c1ccccc1OC | nt | -20% | nt | ? | 21µM* | ?
COC(=O)C1=C(c2ccc(OCc3ccccc3)cc2)C[C@@H]2CC[C@H]1N2C(=O)NCCCCc1ccccc1 | nt | -18% | -25 | ? | 18µM* | -16%
CCOC(=O)CC(SP(=S)(OC)OC)C(=O)OCC (stereo unspecified) | nt | nt | nt | 0.022µM*! | 4.3µM*! | nt
S=c1[nH]nc(-c2ccc3ccccc3n2)n1-c1ccc2c(c1)OCCO2 | 0% | 9% | 32 | -6% | ? | 4%
COc1ccc2[nH]c(C)c(CCNCc3cccnc3)c2c1 | -2% | -2% | -5 | 1% | 10% | 16%
c1csc(CN2CC[C@@]3(CCCNC3)C2)n1 | nt | nt | nt | 1% | -12% | nt
OC(c1ccccc1)(c1ccccc1)C1CN2CCC1CC2 (stereo unspecified) | 0% | -10% | -26 | ? | ? | -6%
CCC(c1nnnn1Cc1ccccc1)N1CCC(n2c(=O)[nH]c3ccccc32)CC1 (stereo unspecified) | nt | -15% | -5 | 5.8µM* | 4.6µM* | ?
Cc1cc(C)cc(OCCOc2cccc(C=C3C(=O)NC(=O)NC3=O)c2)c1 | -3% | -18% | 14 | 18µM* | ? | -15%
Cc1cc(C)cc(-n2c(=O)[nH]c3ccccc3c2=O)c1 | nt | 4% | nt | 18µM* | ? | 13%
CCOc1ccc(N(CC)S(=O)(=O)c2ccc3c(c2)oc(=O)n3C)cc1 | -1% | -13% | 18 | ? | -28% | 18%
Cc1ccc(S(=O)(=O)N(C)C[C@H]2Oc3cc(Br)ccc3S(=O)(=O)N([C@H](C)CO)C[C@H]2C)cc1 | nt | -22% | -28 | ? | 29µM* | ?
SMILES | ASM inhibitor | HepG2 tox | IL1B secr inh | DT40 TDP1 CPT | TDP1 cell noCPT | TGFb inhibitor
Nc1cccc2c(N)cccc12 | nt | nt | nt | 22µM* | 24µM* | nt
CCCCn1nnnc1C(C1CC1)N1CCC2(CC1)C(=O)NCN2c1ccccc1 (stereo unspecified) | nt | -1% | 3 | ? | ? | ?
CC(=O)C1=C(O)C2C3c4c[nH]c5cccc(c45)CC3C(C)(C)N2C1=O (stereo unspecified) | nt | nt | nt | 10µM* | 7.3µM* | nt
CCCCC[C@@H](/C=C/C=C\CCCCCCCC(=O)O)OO | nt | nt | nt | 7%[0.628 µM] | 2%[0.628 µM] | nt
c1cc2c(cc1NC1=NCCO1)CCCC2 | 0% | -5% | 0 | 18µM* | ? | ?
Cc1cccc(N2CCN(C(=O)CCNS(=O)(=O)c3ccc4c(c3)oc(=O)n4C)CC2)c1C | -2% | -6% | -67* | ? | 16µM* | -26%
COc1ccc(C(=O)C2CCCN(Cc3cnc(C)s3)C2)c(OC)c1 (stereo unspecified) | -2% | -16% | -64* | 16µM* | 8.2µM* | -28%
COC(=O)C1=C(c2ccc(F)cc2OCc2ccccc2)C[C@@H]2CC[C@H]1N2C(=O)N1CCCC1 | 1% | -7% | 12 | 6.5µM* | 5.8µM* | -22%
Cc1ncc(CN2CCCC(C(=O)c3ccc(C(C)(C)C)cc3)C2)s1 (stereo unspecified) | 2% | -39% | -29 | 21µM* | 12µM* | -11%
C[C@]12CCC3C(CC[C@H]4C[C@H](O)[C@H](O)C[C@]34C)C1CC[C@@H]2O (stereo partly specified) | 0% | -13% | 14 | 21µM* | ? | 15%
Cc1c(C(=O)N2CCC3(CC2)OCCO3)oc2ccccc12 | 2% | 0% | 0 | 0% | -1% | -16%

From PubChem BioAssay
